Outcome and AC50 data for 3 compounds are collected here from PubChem BioAssay (EPA / NIEHS).

Read-out in assay [1]: Interleukin-8 (IL8), CXCL8 (gene 3576)
Briefly: BSK_3C_IL8: BioMAP Diversity Plus: 3C Assay for Interleukin-8 (IL8) Biomarker Activity (AID 2283020). The conditions noted are these: primary human endothelial cells (HUVEC); actives raise or lower the signal. In short, it runs like this:
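Using DMSO-treated wells as the baseline, bidirectional curve fitting was applied to ELISA-measured IL-8 from human umbilical vein endothelial cultures sampled 24 h after compound addition.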

Read-out in assay [2]: Monokine induced gamma interferon (MIG), CXCL9 (gene 4283)
Briefly: BSK_3C_MIG: BioMAP Diversity Plus: 3C Assay for Monokine induced gamma interferon (MIG) Biomarker Activity (AID 2283021). The conditions noted are these: primary human endothelial cells (HUVEC); actives raise or lower the signal. The essentials: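 ELISA-measured MIG in dosed HUVEC 3C cultures at 24 h, analysed by bidirectional fitting with DMSO defining baseline activity.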

For assay [3], the target named is human Vitamin D Receptor (VDR), VDR (gene 7421) (UniProt P11473). Briefly: ATG_VDR_TRANS: Attagene TRANS-FACTORIAL HepG2 Assay for human Vitamin D Receptor (VDR) (AID 2283022; active means hit-call score of the fitted dose curve at least 0.9, where 1 is the maximum). The essentials: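 HepG2 cells were transiently transfected with GAL4-UAS reporter units and a chimeric VDR-Gal4 construct, then dosed for 24 hours. Reporter mRNA was quantified by RT-PCR, fluorescent labeling, HpaI digestion and capillary electrophoresis; gain of signal analysed vs DMSO.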

A short description of assay [4]: BSK_3C_SRB: Viability Assessment in the BioMAP Diversity Plus: 3C Assay (AID 2283023).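 Further: fitted both ways against DMSO so a hit may be signal rise or drop.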 The conditions noted are these: primary human endothelial cells (HUVEC). In short, it runs like this: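 Human umbilical vein endothelial cells in the 3C system, treated 24 h. Total protein measured by 0.1% sulforhodamine B staining after 10% TCA fixation, read at 560 nm; bidirectional fit versus DMSO.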

Read-out in assay [5]: Matrix Metallopeptidase 1 (MMP1), MMP1 (gene 4312)
The experiment in a line: BSK_BE3C_MMP1: BioMAP Diversity Plus: BE3C Assay for Matrix Metallopeptidase 1 (MMP1) Biomarker Activity (AID 2283024). The conditions noted are these: primary human bronchial epithelial cells; actives raise or lower the signal. The essentials: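 In this multiplexed primary-cell system, human bronchial epithelium received chemicals for 24 h before an ELISA for MMP1. Values reflect bidirectional fits normalised to the DMSO baseline.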

Assay [6] can be described thus: BSK_3C_Vis: BioMAP Diversity Plus: 3C Assay for Morphology Visualization (AID 2283025).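 Further: light microscopy image of cell morphology used as background control; fitted both ways so gain or loss versus DMSO counts.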 The conditions noted are these: primary human endothelial cells (HUVEC). The essentials:
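Light-microscopy morphology readout, 24 h exposure, human primary umbilical vein endothelium; analysed relative to DMSO with bidirectional fitting.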

Read-out in assay [7]: Pselectin, SELP (gene 6403)
Briefly: BSK_4H_Pselectin: BioMAP Diversity Plus: 4H Assay for Pselectin Biomarker Activity (AID 2283026). The conditions noted are these: primary human endothelial cells (HUVEC); actives raise or lower the signal. The essentials:
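Bidirectional fits against DMSO gave the endpoint. Cells: primary human umbilical vein endothelium, chemical-treated for 24 h before ELISA detection of P-selectin.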

Assay [8] is described as follows: BSK_4H_SRB: Viability Assessment in the BioMAP Diversity Plus: 4H Assay (AID 2283027).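 Further: cells exposed to compound for 24 h before staining.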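 On AC50: curves fitted both ways versus DMSO so AC50 may be loss or gain.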 As to conditions: primary human endothelial cells (HUVEC). The essentials:
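Cytotoxicity readout: sulforhodamine B (0.1%) staining of total protein after 10% TCA fixation, measured at 560 nm in human umbilical vein endothelium at 24 h. DMSO set the baseline; fitting was bidirectional.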

Assay [9] is described as follows: BSK_BE3C_SRB: Viability Assessment in the BioMAP Diversity Plus: BE3C Assay (AID 2283028).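 On AC50: fitted both ways so AC50 may mark signal gain or loss versus DMSO.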 The conditions noted are these: primary human bronchial epithelial cells. The essentials: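 Human bronchial epithelial primary cells in confluent culture, 24 h after chemical dosing; total protein by 0.1% SRB staining after 10% TCA fixation, read at 560 nm. Bidirectional fitting versus DMSO baseline.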

Read-out in assay [10]: Thrombomodulin, THBD (gene 7056)
Briefly: BSK_3C_Thrombomodulin: BioMAP Diversity Plus: 3C Assay for Thrombomodulin Biomarker Activity (AID 2283029). As to conditions: primary human endothelial cells (HUVEC); actives raise or lower the signal. The essentials: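 In a multiplexed primary-cell system, human umbilical vein endothelium received chemical and was assayed 24 h later for thrombomodulin by ELISA. Parallel cultures were SRB-stained (0.1% SRB after 10% TCA fixation, read at 560 nm) to flag cytotoxicity.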

Read-out in assay [11]: Urokinase-type plasminogen activator receptor (uPAR), PLAUR (gene 5329)
Briefly: BSK_4H_uPAR: BioMAP Diversity Plus: 4H Assay for Urokinase-type plasminogen activator receptor (uPAR) Biomarker Activity (AID 2283030). As to conditions: primary human endothelial cells (HUVEC); actives raise or lower the signal. The essentials:
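Human umbilical vein endothelial cells in the 4H system, 24 h after chemical dosing. Cell-surface uPAR measured by ELISA, fitted in both directions versus DMSO; cytotoxicity checked by SRB total protein in parallel cultures.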

Read-out in assay [12]: Vascular endothelial growth factor receptor 2 (Homo sapiens) (UniProt P35968)
Briefly: BSK_4H_VEGFRII: BioMAP Diversity Plus: 4H Assay for Vascular endothelial growth factor receptor 2 (VEGFR2) Biomarker Activity (AID 2283031). The conditions noted are these: primary human endothelial cells (HUVEC); actives raise or lower the signal. In short, it runs like this: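 Primary human umbilical vein endothelial cells (4H system), 24 h exposure; cell-surface VEGFR2 measured by ELISA. Bidirectional fitting versus DMSO; cytotoxicity checked in parallel by SRB total-protein staining.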

Read-out in assay [13]: Human Leukocyte Antigen - DR isotype (HLADR), HLA-DRA (gene 3122)
The experiment in a line: BSK_BE3C_HLADR: BioMAP Diversity Plus: BE3C Assay for Human Leukocyte Antigen - DR isotype (HLADR) Biomarker Activity (AID 2283032). The conditions noted are these: primary human bronchial epithelial cells; actives raise or lower the signal. The essentials:
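BioMAP BE3C format: human bronchial epithelium, 24 h compound treatment, ELISA detection of HLA-DR, with bidirectional analysis relative to DMSO.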

Read-out in assay [14]: Vascular cell adhesion molecule 1 (VCAM1), VCAM1 (gene 7412)
Briefly: BSK_4H_VCAM1: BioMAP Diversity Plus: 4H Assay for Vascular cell adhesion molecule 1 (VCAM1) Biomarker Activity (AID 2283033).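 Further: cell-surface VCAM-1 protein measured by ELISA.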 The conditions noted are these: primary human endothelial cells (HUVEC); actives raise or lower the signal. In short, it runs like this:
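In this human endothelial (HUVEC) system, biomarker ELISA was run 24 h after compound addition, and total protein in parallel wells was assessed by SRB at 560 nm; DMSO served as negative control.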

Read-out in assay [15]: Interferon-gamma inducible Protein 10 (IP10), CXCL10 (gene 3627)
Briefly: BSK_BE3C_IP10: BioMAP Diversity Plus: BE3C Assay for Interferon-gamma inducible Protein 10 (IP10) Biomarker Activity (AID 2283034). The conditions noted are these: primary human bronchial epithelial cells; actives raise or lower the signal. In short, it runs like this: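 BE3C cells (human bronchial epithelial, primary); 24 h exposure; ELISA for IP-10; DMSO-referenced bidirectional fit.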

Read-out in assay [16]: Monokine induced gamma interferon (MIG), CXCL9 (gene 4283)
Briefly: BSK_BE3C_MIG: BioMAP Diversity Plus: BE3C Assay for Monokine induced gamma interferon (MIG) Biomarker Activity (AID 2283035). The conditions noted are these: primary human bronchial epithelial cells; actives raise or lower the signal. The essentials: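 hu bronchial epithelial 1° cells, 24 h cpd; MIG by ELISA; bidirectional fit, DMSO = baseline.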

Read-out in assay [17]: Transforming growth factor beta 1 (TGFb1), TGFB1 (gene 7040)
The experiment in a line: BSK_BE3C_TGFb1: BioMAP Diversity Plus: BE3C Assay for Transforming growth factor beta 1 (TGFb1) Biomarker Activity (AID 2283036;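 further: TGF-b1 protein level measured by ELISA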). As to conditions: primary human bronchial epithelial cells; actives raise or lower the signal. In short, it runs like this:
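TGF-b1 measured via ELISA, 24 h after chemical dosing of human bronchial epithelial cells (BE3C). Overt cytotoxicity assessed in parallel by SRB (0.1%, TCA-fixed, 560 nm); analysis bidirectional relative to DMSO.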

Read-out in assay [18]: urokinase plasminogen activator (uPA), PLAU (gene 5328)
Briefly: BSK_BE3C_uPA: BioMAP Diversity Plus: BE3C Assay for urokinase plasminogen activator (uPA) Biomarker Activity (AID 2283038).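 Further: uPA protein level quantified by ELISA in cell cultures; uPA read one day after compound addition.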 As to conditions: primary human bronchial epithelial cells; actives raise or lower the signal. In short, it runs like this: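 Primary human bronchial epithelial cells, uPA measured by ELISA 24 h after dosing. Bidirectional change relative to DMSO; cytotoxicity checked in parallel cultures by sulforhodamine B total-protein staining.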

Read-out in assay [19]: Urokinase-type plasminogen activator receptor (uPAR), PLAUR (gene 5329)
Briefly: BSK_BE3C_uPAR: BioMAP Diversity Plus: BE3C Assay for Urokinase-type plasminogen activator receptor (uPAR) Biomarker Activity (AID 2283039).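 Further: cells exposed to compound for one day before measurement.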 The conditions noted are these: primary human bronchial epithelial cells; actives raise or lower the signal. In short, it runs like this:
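Chemically treated human bronchial epithelial cells (lung primary) are assayed for uPAR by ELISA after 24 h, with data fitted in both directions using DMSO as negative control.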

Molecules are shown by their SMILES. Results filed as inconclusive are left out. Activity calls are given as the source filed them. How the source made its calls, unless noted: active means hit-call score of the fitted dose curve at least 0.9, where 1 is the maximum; inactive means score below 0.9.

Chain of human Vitamin D Receptor (VDR), VDR (gene 7421) (P11473 whole entry, looked up, the tested form may be a part): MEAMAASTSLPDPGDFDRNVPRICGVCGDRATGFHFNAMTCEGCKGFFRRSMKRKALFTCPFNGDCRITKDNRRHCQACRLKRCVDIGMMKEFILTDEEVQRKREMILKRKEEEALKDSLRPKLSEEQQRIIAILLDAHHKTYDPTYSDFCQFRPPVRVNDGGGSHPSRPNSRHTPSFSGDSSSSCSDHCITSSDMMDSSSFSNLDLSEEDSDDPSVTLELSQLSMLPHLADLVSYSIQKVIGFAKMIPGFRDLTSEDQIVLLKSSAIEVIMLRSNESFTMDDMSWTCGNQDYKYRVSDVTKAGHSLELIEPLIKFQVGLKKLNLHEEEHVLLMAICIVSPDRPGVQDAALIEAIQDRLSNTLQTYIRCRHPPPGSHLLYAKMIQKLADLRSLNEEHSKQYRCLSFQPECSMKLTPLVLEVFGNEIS

A word on the AC50: it is the concentration giving half of the maximal activity seen. In the case of `CCc1cccc(C)c1N(C(=O)CCl)C(C)COC` (stereo unspecified), the outcome in assay [1], in assay [2], in assay [3], in assay [4], in assay [5] and in [8] was inactive. Besides, the result in assay [9], in assay [10], in assay [11], in assay [12], in assay [13] and in [14] was inactive. In addition, the result in [15], in assay [16], in assay [17], in assay [18] and in [19] was inactive. The concentration at half-maximal activity (AC50) in assay [6] is 39 µM (active); in [7] it was 13.6 µM (active).

Regarding `Cc1cc(C2CC2)nc(Nc2ccccc2)n1`, the result in assay [1], in assay [2], in assay [3], in assay [5], in assay [7] and in assay [8] was inactive. Further, the outcome in assay [9], in [11], in [12], in assay [14], in assay [15] and in assay [16] was inactive. Moreover, the outcome in assay [17], in assay [18] and in assay [19] was inactive. In addition, the AC50 in [4] is 24.8 µM (active); in [6], 37.5 µM (active); in [10], 33.7 µM (active); in [13], 5.17 µM (active).

Consider `CCCCSP(=O)(SCCCC)SCCCC`, for which the AC50 in [1] is 31.9 µM (active); in assay [4], 27.9 µM (active); in [6], 13.7 µM (active); in [8] it was 20 µM (active); in [9], 14.7 µM (active); in assay [10], 5.35 µM (active). Also, in [13], the concentration at half-maximal activity (AC50) is 20 µM (active). Also, the result in [2], in assay [3], in assay [5], in assay [7], in assay [11] and in assay [14] was inactive. Further, the outcome in assay [15], in [16], in assay [17], in assay [18] and in assay [19] was inactive.
